High-throughput results deposited in PubChem by National Center for Advancing Translational Sciences (NCATS).
PNC assembly inh = High Content Assay for Compounds that inhibit the Assembly of the Perinucleolar Compartment | AID 2417, 2010 | hit rate 3.1% among 140,000 | PC3M PTB-GFP, PNC prevalence imaging, 16 h; stronger effect = lower value | activity change (PNC), negative = inhibition, % at 10 µM;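 active = readout at or below -70, meaning at least 70% loss of cells showing the perinucleolar compartment, a nuclear body marking cancer cells; inconclusive = readout between -30 and a set limit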;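 also: plate controls were DMSO wells for no effect and camptothecin positive control wells for full effect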
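Read-out is percentage of cells bearing a perinucleolar compartment, from automated 20x imaging of fixed, Hoechst-stained PC3M PTB-GFP cells. Cells were seeded 4 h, then exposed 16 h to compound (23 nl of library stock) in duplicate plates.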
IMPase cell inh = qHTS Assay for Identifying the Cell-Membrane Permeable IMPase Inhibitors | Inositol monophosphatase 1 (Rattus norvegicus), P97697 | CHO-M1 cells, IP1 accumulation, HTRF TR-FRET ratio | inhibition (IP1 accumulation), % at 46.1 µM | 120,000 tested, under 10 active; active = well fitted curve in the direction sought with a large enough effect in the signal ratio, not every such curve was filed as active; inconclusive = small, poorly fitted or top-dose-only effect, or a change in a side signal; inactive = no such curve, though single readings can be large or run the other way; the % refers to the signal ratio;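 also: cells stimulated with carbachol in lithium chloride buffer; plate controls were DMSO basal wells for no effect and reference inhibitor wells for full effect; higher means more IMPase inhibition seen as more IP1 and lower FRET ratio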
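CHO-M1 cells (CHO stably expressing M1 receptor), compound up to 46 uM final, stimulated with carbachol (50 uM as added) in buffer with 50mM LiCl, pH 7.4, 30 min at 37C. Cytosolic IP1 read by TR-FRET; AC50 from Hill fits.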
HPGD inh = qHTS Assay for Inhibitors of HPGD (15-Hydroxyprostaglandin Dehydrogenase); AID 894, 2007; 15-hydroxyprostaglandin dehydrogenase [NAD(+)] (Homo sapiens), P15428; purified HPGD, NADH fluorescence kinetic, PGE2 substrate; hit rate 4.3% among 150,000; Potency, µM, for the others: at the top dose activity change, negative = inhibition, usual class: inhibitors; also: potency is read from the fitted curve at half-maximal effect
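NADH formation kinetics: reaction with 30 uM PGE2 and 1 mM NAD+ (final), 20 nM enzyme, Tris-HCl pH 8 with Tween 20, after 15 min compound preincubation at room temperature. Fluorescence change, last versus first of five reads.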
ALDH1A1 inh = qHTS Assay for Inhibitors of Aldehyde Dehydrogenase 1 (ALDH1A1); Aldehyde dehydrogenase 1A1 (Homo sapiens), P00352; hit rate 7.3% among 220,000; Purified ALDH1A1, NADH fluorescence, propionaldehyde substrate; Potency, µM (series often up to 75.3 µM), for inactives: at the highest dose activity, negative = inhibition, hits mostly inhibitors;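 also: potency is read from the fitted curve at half-maximal effect; plate controls were no enzyme wells and a reference inhibitor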
Target sequence (P00352 whole entry, looked up): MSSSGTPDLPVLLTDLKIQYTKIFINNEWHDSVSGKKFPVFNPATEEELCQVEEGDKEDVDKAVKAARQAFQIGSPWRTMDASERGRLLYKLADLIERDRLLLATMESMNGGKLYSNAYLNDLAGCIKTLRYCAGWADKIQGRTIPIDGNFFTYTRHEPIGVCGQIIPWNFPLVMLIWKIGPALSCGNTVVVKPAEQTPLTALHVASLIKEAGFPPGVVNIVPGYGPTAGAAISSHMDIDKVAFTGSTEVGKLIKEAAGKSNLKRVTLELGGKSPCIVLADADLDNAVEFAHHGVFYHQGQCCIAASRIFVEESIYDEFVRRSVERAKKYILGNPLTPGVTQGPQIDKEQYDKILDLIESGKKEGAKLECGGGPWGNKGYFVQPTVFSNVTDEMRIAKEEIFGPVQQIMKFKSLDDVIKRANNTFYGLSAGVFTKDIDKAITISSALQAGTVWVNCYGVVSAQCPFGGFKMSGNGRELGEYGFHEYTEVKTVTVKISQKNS
IMPase Li inh = qHTS Assay for Identifying the Cell-Membrane Permeable IMPase Inhibitors: Potentiation with Lithium. CHO-M1 cells, IP1 TR-FRET (IP-One), carbachol + lithium. Potency, µM (doses to about 59.4 µM), for inactives: at the top dose activity, negative = IMPase inhibition, usual class: inhibitors. hit rate 0.35% among 210,000. AID 1457, 2008; active = well fitted inhibition curve with a large enough effect; inconclusive = small, poorly fitted or top-dose-only effect; inactive = no such curve, though single readings can be large or run the other way;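 also: IP1 builds up when IMPase is blocked and the TR-FRET signal falls; potency is read from the fitted curve at half-maximal effect; plate controls were basal vehicle for no effect and high inhibitor control for full effect; nearly all actives have a fitted effect of over 50% in size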
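CHO cells stably expressing M1 receptor (2000/well) were cultured 16–30 h, then exposed to compounds with a small lithium addition for 30 min at 37C. IP1 was measured by TR-FRET competition; AC50 from Hill fits.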
An asterisk follows results filed as active; ? = inconclusive; · = no result given; [ ] = dose if it differs, or a comment. Most compounds without a hit are left out; they make up all but 11% or so of the library. Unless noted, calls follow the shape of the dose curve; as a rule, active = well fitted inhibition curve with a large enough effect (not every such curve was filed as active); inconclusive = small, poorly fitted or top-dose-only effect, or another doubt; inactive = no such curve, though single readings can be large or run the other way. Unless noted, % is scaled to controls: 0 for no effect and ±100 for the full control effect.

SMILES	PNC assembly inh	IMPase cell inh	HPGD inh	ALDH1A1 inh	IMPase Li inh
Cc1ccc(N/N=C2\CC(=O)c3ccccc32)cc1Cl	·	·	·	25µM*	8%
Cc1ccc(S(=O)(=O)Oc2ccc(/C=C(/NC(=O)c3ccccc3)C(=O)NCCC(=O)O)cc2)cc1	·	·	·	2.5µM*	2%
CN1CC2(C)OC(=O)C(Cl)=C2CC1c1ccccc1 (configuration not stated)	38	·	-2%	13µM*	-3%
Cc1ccc(S(=O)(=O)N(Cc2cc3cc4c(cc3[nH]c2=O)OCCO4)CC2CCCO2)cc1 (configuration not stated)	38	-9	?	?	7.1µM*
CCN(CC)c1ccc(N=Cc2c(C)[nH]c3ccccc23)cc1	?	·	?	0.45µM*	12%
Cc1cc(C(F)(F)F)nc(SCC(=O)NC2CC3CCC2C3)n1 (configuration not stated)	9	2	20µM*	-4%	13%[38.3 µM]
CC(=O)c1ccc(NC(=S)NC(=O)c2c(Cl)c(C)nn2C)cc1	-109*	·	-5%	?	-3%
Cc1ccc(C)c(-n2cc(CN3CCCN(C=O)CC3)c(-c3ccccc3)n2)c1	·	·	·	-3%	3%
O=[N+]([O-])c1cc(F)c(N2CCCCC2)cc1N1CCOCC1	?	-8	·	6%	·
NS(=O)(=O)c1ccc(CCNC(=O)CSc2nc3ccccc3c(=O)n2CCC(=O)N2CCCCC2)cc1	·	·	·	7.9µM*	0%
C[C@@H]1NC(=O)[C@H](CCC(N)=O)NC(=O)c2cc([N+](=O)[O-])cc(I)c2NCC[C@@H](C(N)=O)NC1=O	30	·	-10%	-5%	1%
CC(NS(=O)(=O)/C=C/c1ccccc1)c1ccccc1 (configuration not stated)	·	·	·	-4%	9%
Cc1cc(C(=O)Nc2sc3c(c2C#N)CCC3)no1	-85*	5	-10%	?	21%[38.3 µM]
CCOC(=O)c1c(-c2ccc(-c3ccccc3)cc2)csc1NC(=O)C1C2CCC(O2)C1C(=O)O (configuration not stated)	-17	4	14µM*	?	14%[38.3 µM]
CO/N=C/c1ccc(N2CCCC2)c([N+](=O)[O-])c1	·	·	·	?	1%
COC(=O)c1cccc(NC(=O)CCc2cc(OC)c(OC)c(OC)c2)c1	?	·	-14%	-2%	12%
O=C(NCc1ccccc1)C(=O)NCC(c1ccco1)N1CCN(c2ccccc2F)CC1 (configuration not stated)	·	·	·	?	0%
S=C(NCC1CCCO1)N1CCN(Cc2ccccc2)CC1 (configuration not stated)	·	·	·	25µM*	-4%
CC(=O)c1ccc(OCC(=O)NCc2ccc(F)cc2)cc1	·	·	·	1%	-8%
Cc1sc(NC(=O)C2CC(Cl)=CCC2C(=O)O)c(C#N)c1C (configuration not stated)	·	·	·	-7%	-1%
CC1CCN(C(=O)CN2C(=O)c3cccc4cccc(c34)C2=O)CC1	·	·	·	?	4%
COc1cccc(NC(=O)Nc2cc(C)ccc2OC)c1	·	·	·	?	1%
O=C(O)[C@@H]1C[C@H](C(=O)O)N1	·	·	-15%	-12%	-3%
COc1ccccc1Cn1c(=O)c2ccccc2n2c(SCC(=O)N3CCCCC3)nnc12	?	?	?	?	10µM*
C/C(=N\NC(=O)c1cccnc1)c1c(O)cc(C)oc1=O	10	·	-18%	25µM*	-1%
SMILES	PNC assembly inh	IMPase cell inh	HPGD inh	ALDH1A1 inh	IMPase Li inh
O=C(CN1CCN(Cc2ccccc2)CC1)N/N=C/c1c[nH]c2ccccc12	26	3	-6%	6%	-3%
BrC/C=C/CBr	·	·	-2%	25µM*	11%
CCN1C(=O)/C(=C\c2ccncc2)SC1=Nc1ccc(C)c(C)c1	34	·	-29%	?	8%
c1csc(CNc2ccnc(-c3ccoc3)n2)c1	·	·	·	11µM*	20%
NC(=S)N/N=C/c1ccc(-c2cccc([N+](=O)[O-])c2)o1	11	3	16µM*	?	11%[38.3 µM]
Cc1ccc2cc(CN(Cc3ccccc3)Cc3nnnn3C3CCCC3)c(=O)[nH]c2c1	34	8	-22%	10µM*	41%[38.3 µM]
CCN(CC)c1ccc(C=Nc2ccc(C)cc2)c(O)c1	82	-6	-25%	?	5%
Cc1c(C(=O)Nc2ccc(-c3nnc4n3CCCCC4)cc2)oc2c1ccc1ccccc12	?	13	?	-12%	10%
CCOc1ccc(N=C2NC(=O)S/C2=C\c2ccc(OC)cc2)cc1	32	0	-20%	2%	5%[38.3 µM]
Nc1c(N=Nc2ccc(-c3ccc(N=Nc4cc(S(=O)(=O)O)c5ccccc5c4N)cc3)cc2)cc(S(=O)(=O)O)c2ccccc12	·	·	16µM*	25µM*	10%
CCOC(=O)CSc1[nH]c(=O)cc(C)c1C#N	-18	-8	-1%	5%	16%[38.3 µM]
Cc1ccc(-c2c3c(=O)n(C)c(=O)n(C)c3c3c(C(F)(F)F)nc4ccccc4n23)cc1	·	4	·	·	·
N#Cc1cccc(-c2nc(NCc3cccnc3)c3ccccc3n2)c1	·	·	·	?	-3%
COc1ccc2nc(/C=N/NC(=O)[C@H](C)NC(=O)OC(C)(C)C)ccc2c1	?	·	?	?	-2%
CCOC(=O)CNC(c1ccccc1)c1cc(Br)ccc1NC(=O)CCN1CCOCC1 (configuration not stated)	-18	·	32µM*	?	16%
CS(=O)(=O)Nc1ccc(C(=O)Nc2ccc(S(=O)(=O)N3CCCC3)cc2)cc1	·	·	·	25µM*	6%
CC1CN(c2ccccc2)C(=O)CS1 (configuration not stated)	41	1	16µM*	15µM*	25%[38.3 µM]
CN(CCOC(=O)/C=C/c1ccco1)Cc1ccccc1	·	·	·	22µM*	8%
Cc1cccc(NC(=O)CSc2nnc(-c3ccco3)c(-c3ccco3)n2)c1C	0	3	10µM*	3.5µM*	12%[38.3 µM]
CCOC(=O)c1c(NC(=O)COc2ccc(Cl)cc2C)sc(C(C)=O)c1C	·	-4	·	·	·
Cc1cc(C)nc(N/C(=N/S(=O)(=O)Cc2ccccc2)Nc2ccccc2)n1	-22	·	-13%	13µM*	8%
COc1ccc(N(Cc2cc3ccc(C)cc3[nH]c2=O)C(=O)c2ccco2)cc1	-84*	5	-2%	?	5%[38.3 µM]
COc1ccc(N(C)C2=NS(=O)(=O)c3ccccc32)cc1	-101*	-3	-11%	13%	28%[38.3 µM]
Cc1ccc(CNC(=O)CCCOc2cc(=O)n(C)c3ccccc23)o1	6	10	-23%	20µM*	6%
